The record followed here is the antibiotic and cytotoxicity screens of Wong et al. (2023).

The whole screen tested about 39,000 compounds, of which about 3,300 (8.5%) were called active. Only a selection was taken, and actives are over-represented in it overall.

For this assay, the system named is HepG2. Briefly: cytotoxicity call (relative viability < 0.9). Conditions: 10 µM.
In the case of `Cc1noc(C)c1S(=O)(=O)Nc1ccc2c(c1)CC(=O)N([C@@H](C)CO)C[C@@H](C)[C@H](CN(C)Cc1ccc3c(c1)OCO3)O2`, the cytotoxicity call was “inactive”. As to `CC(C)Cc1ccc(CN2CC[C@@H](N)C2)cc1`, the cytotoxicity call is “inactive”.

Regarding `C[C@@H]1CN([C@H](C)CO)C(=O)c2cc(NS(=O)(=O)c3ccccc3)ccc2O[C@@H](C)CCCCO[C@@H]1CN(C)Cc1ccc(C(F)(F)F)cc1`, the cytotoxicity call is “inactive”.

In the case of `C[C@H](CO)N1C[C@H](C)[C@@H](CN(C)C(=O)Nc2ccc(C(F)(F)F)cc2)Oc2ccc(NC(=O)C3CCCCC3)cc2CC1=O`, the cytotoxicity call is “inactive”. To `C[C@H]1CCCCO[C@H](CN(C)Cc2ccc(C(F)(F)F)cc2)[C@@H](C)CN([C@@H](C)CO)C(=O)c2cc(NC(=O)Nc3ccc(C(F)(F)F)cc3)ccc2O1` belongs “active”. For the compound `C[C@H](CO)N1C[C@H](C)[C@@H](CN(C)Cc2ccc(Oc3ccccc3)cc2)Oc2c(NC(=O)c3nc4ccccc4s3)cccc2C1=O`, the cytotoxicity call was “active”.

As for `COc1ccc(NC(=O)Nc2ccc3c(c2)C(=O)N([C@@H](C)CO)C[C@@H](C)[C@@H](CN(C)Cc2ccccc2)OCCCC[C@H](C)O3)cc1`, the cytotoxicity call was “inactive”. Take `C[C@H]1CN([C@@H](C)CO)S(=O)(=O)c2ccc(C#CCC3CCCC3)cc2O[C@H]1CN(C)C(=O)c1cnccn1`: the cytotoxicity call was “inactive”. For the compound `C[C@H]1CN([C@@H](C)CO)C(=O)Cc2cc(NC(=O)CCN3CCOCC3)ccc2O[C@H]1CN(C)S(=O)(=O)c1ccccc1`, the cytotoxicity call was “inactive”. `C[C@H](CO)N1C[C@H](C)[C@H](CN(C)C(=O)Nc2cccc3ccccc23)Oc2ccc(NC(=O)CCC(F)(F)F)cc2C1=O`: the cytotoxicity call was “inactive”. The entry for `COc1ccc(NC(=O)Nc2cccc3c2O[C@@H](CN(C)Cc2ccc(-c4ccccc4)cc2)[C@H](C)CN([C@@H](C)CO)C3=O)cc1` is “inactive”; for `CCOC(=O)[C@H](Cc1ccccc1)NC(=O)Cn1cc(C(=O)NO)nn1` it is “inactive”; for `CCCN(C)C[C@H]1OCCCC[C@H](C)Oc2ccc(NC(=O)Nc3ccc(F)cc3)cc2C(=O)N([C@@H](C)CO)C[C@H]1C` it is “inactive”. As for `C[C@H]1CCCCO[C@H](CN(C)Cc2ccc(Cl)c(Cl)c2)[C@@H](C)CN([C@@H](C)CO)C(=O)c2cc(NS(C)(=O)=O)ccc2O1`, the cytotoxicity call was “inactive”.

Take `COCC#Cc1ccc2c(c1)O[C@H](CN(C)S(=O)(=O)c1cccc(OC)c1)[C@H](C)CN([C@H](C)CO)S2(=O)=O`: the cytotoxicity call is “inactive”. Take `OCC1OC(OCCc2ccc(O)cc2)C(O)C(O)C1O` (stereo not drawn): the cytotoxicity call is “inactive”.

Consider `COc1ccc(CN(C)C[C@@H]2OCCCC[C@H](C)Oc3ccc(NC(=O)Nc4ccc(F)cc4)cc3C(=O)N([C@H](C)CO)C[C@@H]2C)cc1`, for which the cytotoxicity call was “active”.

`C[C@@H]1CN([C@@H](C)CO)C(=O)Cc2cc(NC(=O)Nc3cccc4ccccc34)ccc2O[C@H]1CN(C)C(=O)NC1CCCCC1`: the cytotoxicity call is “inactive”. The entry for `C[C@@H]1CCCCO[C@H](CN(C)S(=O)(=O)c2ccccc2)[C@H](C)CN([C@@H](C)CO)C(=O)c2cc(NC(=O)Nc3ccc(C(F)(F)F)cc3)ccc2O1` is “active”. Consider `Cc1ccc(=O)n(-c2ccccc2)c1`, for which the cytotoxicity call is “inactive”. Consider `C[C@H]1CN([C@@H](C)CO)C(=O)c2cccc(NS(=O)(=O)c3ccc(F)cc3)c2O[C@H]1CN(C)S(=O)(=O)c1ccc(F)cc1`, for which the cytotoxicity call is “inactive”. On to `COc1ccc(NC(=O)N(C)C[C@H]2OCCCC[C@H](C)Oc3ccc(NS(=O)(=O)c4cccs4)cc3C(=O)N([C@H](C)CO)C[C@@H]2C)cc1`, for which the cytotoxicity call is “inactive”.

Consider `C[C@@H]1CN([C@H](C)CO)C(=O)c2cc(NC(=O)Nc3ccc(F)cc3)ccc2O[C@H]1CN(C)Cc1ccc(Oc2ccccc2)cc1`, for which the cytotoxicity call is “active”. Consider `O=C(C[C@@H]1CC[C@@H]2[C@H](COC[C@@H](O)CN2C(=O)Nc2ccc(Cl)c(Cl)c2)O1)NCc1ccncc1`, for which the cytotoxicity call was “active”.

For the compound `C[C@H](CO)N1C[C@H](C)[C@H](CN(C)Cc2ccc(-c3ccccc3)cc2)Oc2ccc(NC(=O)Nc3cccc4ccccc34)cc2CC1=O`, the cytotoxicity call was “inactive”. On to `COc1ccc(S(=O)(=O)Nc2ccc3c(c2)CC(=O)N([C@@H](C)CO)C[C@H](C)[C@H](CN(C)S(C)(=O)=O)O3)cc1`, for which the cytotoxicity call is “inactive”.

Turning to `C[C@H](CO)N1C[C@H](C)[C@@H](CN(C)C(=O)Nc2ccc3c(c2)OCO3)OCCCC[C@H](C)Oc2ccc(NC(=O)c3ccccc3)cc2C1=O`, the cytotoxicity call is “inactive”.

As for `COc1cccc(OC)c1OCCNCCO`, the cytotoxicity call is “inactive”. To `Cc1noc(C)c1NC(=O)N[C@H]1C=C[C@@H](CC(=O)NCCCN(C)C)O[C@H]1CO` belongs “inactive”; to `C[C@H](CO)N1C[C@H](C)[C@@H](CN(C)Cc2ccc(-c3ccccc3)cc2)Oc2ccc(NC(=O)CCC(F)(F)F)cc2C1=O`, “inactive”; to `C[C@@H]1CCCCO[C@@H](CN(C)Cc2ccc(C(F)(F)F)cc2)[C@@H](C)CN([C@H](C)CO)C(=O)c2cc(NS(=O)(=O)c3cccs3)ccc2O1`, “active”. On to `C[C@H](CO)N1C[C@H](C)[C@H](CN(C)S(=O)(=O)c2ccccc2)Oc2ccc(NS(=O)(=O)c3cn(C)cn3)cc2CC1=O`, for which the cytotoxicity call was “inactive”.

As for `COc1cc(OC)c([C@@H]2c3c(n(C)c(=O)n(C)c3=O)N=C3COC(=O)C32)cc1OC` (stereo partly drawn), the cytotoxicity call was “inactive”. For the compound `Cc1ccc(S(=O)(=O)N(C)C[C@@H]2Oc3ccc(NC(=O)C4CC4)cc3CC(=O)N([C@@H](C)CO)C[C@H]2C)cc1`, the cytotoxicity call was “inactive”. `C[C@@H]1CN([C@H](C)CO)C(=O)c2cccc(NC(=O)Nc3ccc(C(F)(F)F)cc3)c2O[C@H]1CN(C)Cc1ccc(-c2ccccc2)cc1`: the cytotoxicity call is “inactive”. The entry for `C[C@@H]1CN([C@@H](C)CO)C(=O)c2cc(NC(=O)Nc3ccc4c(c3)OCO4)ccc2O[C@@H](C)CCCCO[C@@H]1CN(C)S(=O)(=O)c1cccs1` is “inactive”; for `CONC(=O)Nc1ccc(-c2sc3c(c2CN(C)Cc2ccccc2)c(=O)n(-c2ccccc2)c(=O)n3Cc2c(F)cccc2F)cc1` it is “inactive”. The entry for `COCC(=O)Nc1ccc2c(c1)C(=O)N(C)C[C@@H](OC)[C@H](C)CN(C(=O)Cc1ccccn1)[C@@H](C)CO2` is “inactive”; for `C[C@H]1O[C@@H](O[C@H]2[C@@H](O)[C@@H](O)[C@@H](O[C@H]3CC[C@]4(C)[C@H]5CC=C6[C@H]7CC(C)(C)[C@H]8C[C@]7(C(=O)O8)[C@@H](O)C[C@]6(C)[C@@]5(C)CC[C@H]4C3(C)C)O[C@@H]2CO)[C@@H](O)[C@@H](O[C@H]2OC[C@@H](O)[C@@H](O)[C@@H]2O)[C@@H]1O` it is “inactive”; for `C[C@H](CO)N1C[C@H](C)[C@@H](CN(C)C(=O)C2CCCCC2)OCCCC[C@H](C)Oc2ccc(NC(=O)NC3CCCCC3)cc2C1=O` it is “inactive”.

On to `CCn1c(C)cn2c3c(=O)n(CCN4CCOCC4)c(=O)n(C)c3nc12`, for which the cytotoxicity call is “inactive”. The entry for `CC(C)NC(=O)N(C)C[C@@H]1Oc2c(NC(=O)C3CCCCC3)cccc2C(=O)N([C@@H](C)CO)C[C@@H]1C` is “active”.

In the case of `CC(C)NC(=O)N(C)C[C@@H]1OCc2cnnn2CCCC(=O)N([C@H](C)CO)C[C@@H]1C`, the cytotoxicity call is “inactive”.

As to `C[C@H]1CN([C@@H](C)CO)C(=O)Cc2cc(NS(=O)(=O)c3ccc(Cl)cc3)ccc2O[C@@H]1CN(C)C`, the cytotoxicity call is “active”. For `C[C@@H]1CN(CCO[Si](C)(C)C(C)(C)C)C(=O)c2cc(NC(=O)Nc3ccccc3)ccc2O[C@@H](C)CCCCO[C@H]1CN(C)S(=O)(=O)c1ccc(F)cc1`, the cytotoxicity call was “inactive”.

For the compound `C[C@@H]1CCCCO[C@H](CN(C)C(=O)Nc2ccc(C(F)(F)F)cc2)[C@@H](C)CN([C@H](C)CO)C(=O)c2cc(NC(=O)CCC(F)(F)F)ccc2O1`, the cytotoxicity call is “inactive”. With `COC(=O)c1c2oc(c1C(=O)OC)C(=O)N[C@@H](Cc1ccccc1)Cn1cc(nn1)CNC(=O)[C@@H](Cc1ccccc1)NC(=O)N[C@@H](CO)CC2`, the cytotoxicity call is “inactive”.

Regarding `Cc1nc(N)c(C(=O)O)nc1C`, the cytotoxicity call is “inactive”.

As to `Cc1cc(C(=O)Nc2cccc3c2O[C@H](CN(C)S(=O)(=O)c2cccs2)[C@@H](C)CN([C@H](C)CO)C3=O)n(C)n1`, the cytotoxicity call was “inactive”. Consider `O=C1c2c(O)cc(CO)cc2C(OC2OC(CO)C(O)C(O)C2O)c2cccc(OC3OC(CO)C(O)C(O)C3O)c21` (stereo not drawn) [CASANTHRANOL [cascaroside A shown] ], for which the cytotoxicity call was “inactive”. To `COc1ccc(-c2cc(=O)c3c(O)cc(O)cc3o2)cc1` belongs “active”.

On to `C[C@@H]1CN([C@H](C)CO)C(=O)c2cc(NC(=O)C3CCCCC3)ccc2O[C@@H](C)CCCCO[C@@H]1CN(C)C(=O)c1ccncc1`, for which the cytotoxicity call was “inactive”. As for `C[C@H](CO)N1C[C@H](C)[C@@H](CN(C)C(=O)Nc2cccc3ccccc23)OCCCC[C@H](C)Oc2ccc(NC(=O)c3ccncc3)cc2C1=O`, the cytotoxicity call is “inactive”.
